This passage reports Percent Effect results from ChEMBL document CHEMBL3988442, “University of Dundee, Small-Polar-MMV Screening Library” (2021).

Parameters in all cases: scale not given: direction of the effect not stated beside the values
In experiment [1] the target is Protein translocase subunit SecA (Escherichia coli (strain K12)) (UniProt P10408). Description: Assay to Identify E. coli SecA ATPase Inhibitors. It is filed as functional. As to conditions: 30 µM.
The target in experiment [2] is T1, Ubiquitin-activating enzyme e1, putative (Leishmania donovani (strain BPK282A1)) (UniProt E9BSI1).
T1 sequence (whole entry): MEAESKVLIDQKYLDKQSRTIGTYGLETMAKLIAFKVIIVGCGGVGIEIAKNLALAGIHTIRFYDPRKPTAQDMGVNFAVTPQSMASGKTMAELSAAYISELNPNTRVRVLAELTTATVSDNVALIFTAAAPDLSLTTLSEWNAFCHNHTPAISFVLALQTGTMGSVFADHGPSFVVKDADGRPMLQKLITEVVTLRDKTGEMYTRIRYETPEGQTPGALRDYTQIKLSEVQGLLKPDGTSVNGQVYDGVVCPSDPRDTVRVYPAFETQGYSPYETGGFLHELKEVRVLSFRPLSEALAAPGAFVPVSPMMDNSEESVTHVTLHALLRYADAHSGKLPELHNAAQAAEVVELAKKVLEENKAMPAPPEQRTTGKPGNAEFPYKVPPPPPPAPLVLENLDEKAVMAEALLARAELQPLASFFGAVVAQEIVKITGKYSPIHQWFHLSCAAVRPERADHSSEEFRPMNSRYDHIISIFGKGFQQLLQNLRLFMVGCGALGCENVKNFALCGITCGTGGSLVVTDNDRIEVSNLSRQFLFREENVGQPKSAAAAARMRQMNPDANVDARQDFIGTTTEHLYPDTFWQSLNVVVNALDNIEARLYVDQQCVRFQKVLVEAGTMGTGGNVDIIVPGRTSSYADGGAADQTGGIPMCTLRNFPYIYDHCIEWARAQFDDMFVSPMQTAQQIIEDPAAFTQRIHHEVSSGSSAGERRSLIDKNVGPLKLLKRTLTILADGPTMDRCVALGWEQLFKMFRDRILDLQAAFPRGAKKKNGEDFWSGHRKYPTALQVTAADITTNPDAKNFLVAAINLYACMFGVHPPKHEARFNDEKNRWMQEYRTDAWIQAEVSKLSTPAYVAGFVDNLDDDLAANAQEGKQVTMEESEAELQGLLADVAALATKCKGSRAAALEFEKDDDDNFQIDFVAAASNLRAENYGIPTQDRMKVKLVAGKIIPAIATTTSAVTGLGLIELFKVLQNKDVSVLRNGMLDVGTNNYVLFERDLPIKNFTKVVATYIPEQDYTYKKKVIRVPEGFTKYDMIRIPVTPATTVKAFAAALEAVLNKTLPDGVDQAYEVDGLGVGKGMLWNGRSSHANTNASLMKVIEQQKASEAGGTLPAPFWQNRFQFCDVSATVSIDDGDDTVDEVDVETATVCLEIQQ
In words: Leishmania donovani Ubiquitin Activating Enzyme (LdE1). It counts as functional. As to conditions: 30 µM.

For experiment [3], the target named is AMP-activated protein kinase, AMPK (Homo sapiens) (UniProt P54646+O43741+P54619+Q9UGJ0+Q9Y478+Q13131+Q9UGI9). Description: AMP-dependent Kinase enzyme assay. An in vitro enzyme assay that detects ADP turnover that is directly proportional to AMPK activity. This uses naive AMPK that is activated during the assay with MK-8722. It is filed as functional. The following applies: 30 µM.

Experiment [4] addresses Sialic acid-binding Ig-like lectin 9 (Homo sapiens) (UniProt Q9Y336). In words: Hs-Siglec9 ALPHAscreen SOP 20170721. The following applies: 10 µM.
The test system of a further experiment is Trypanosoma cruzi. In words: Trypanosoma cruzi phosphomannomutase and mannose-1-phosphate guanylyltransferase assay. As to conditions: 10 µM. It counts as functional.
Experiment [5] addresses T2, Arginase-2, mitochondrial (Homo sapiens) (UniProt P78540).
T2 sequence (whole entry): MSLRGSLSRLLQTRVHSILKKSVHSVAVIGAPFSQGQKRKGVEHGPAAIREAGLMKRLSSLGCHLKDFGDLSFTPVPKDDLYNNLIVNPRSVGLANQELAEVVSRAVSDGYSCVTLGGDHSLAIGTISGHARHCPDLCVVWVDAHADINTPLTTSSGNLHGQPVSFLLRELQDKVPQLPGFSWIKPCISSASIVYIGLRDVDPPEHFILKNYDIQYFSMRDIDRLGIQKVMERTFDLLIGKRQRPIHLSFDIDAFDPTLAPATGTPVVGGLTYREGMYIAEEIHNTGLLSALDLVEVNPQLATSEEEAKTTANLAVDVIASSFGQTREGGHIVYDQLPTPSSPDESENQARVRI
Description: in vitro enzyme assay to detect the production of urea directly proportional to the activity of Arginase II. Note: in the data most compounds retested in dose-response had high values. It is filed as functional. The following applies: 33.3 µM.

The target in experiment [6] is T3, Proteasome subunit beta (Trypanosoma cruzi) (UniProt O96673).
T3 sequence (whole entry): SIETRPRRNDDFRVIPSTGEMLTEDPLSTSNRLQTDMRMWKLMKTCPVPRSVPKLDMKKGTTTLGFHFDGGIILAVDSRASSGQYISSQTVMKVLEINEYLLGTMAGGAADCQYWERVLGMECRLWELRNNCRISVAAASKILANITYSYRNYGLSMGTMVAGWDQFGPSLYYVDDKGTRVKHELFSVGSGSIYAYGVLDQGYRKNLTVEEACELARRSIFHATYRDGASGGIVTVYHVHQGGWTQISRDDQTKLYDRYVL
Description: Trypanosoma cruzi proteasome chymotrypsin-like activity (TcProtChymo) assay. Note: in the data most compounds retested in dose-response had high values. It counts as functional. The following applies: 9.37 µM.

The next experiment is filed under the species Homo sapiens. Description: To identify inhibition of the IFN signalling (Jak-Stat) pathway via expression of an eGFP reporter gene under the control of an IFN-stimulated response element (ISRE) containing MxA promoter. It is filed as functional. As to conditions: 30 µM.
The target of experiment [7] is T4, Tyrosyl-tRNA synthetase, putative (Trypanosoma cruzi (strain CL Brener)) (UniProt Q4DSP6).
T4 sequence (whole entry): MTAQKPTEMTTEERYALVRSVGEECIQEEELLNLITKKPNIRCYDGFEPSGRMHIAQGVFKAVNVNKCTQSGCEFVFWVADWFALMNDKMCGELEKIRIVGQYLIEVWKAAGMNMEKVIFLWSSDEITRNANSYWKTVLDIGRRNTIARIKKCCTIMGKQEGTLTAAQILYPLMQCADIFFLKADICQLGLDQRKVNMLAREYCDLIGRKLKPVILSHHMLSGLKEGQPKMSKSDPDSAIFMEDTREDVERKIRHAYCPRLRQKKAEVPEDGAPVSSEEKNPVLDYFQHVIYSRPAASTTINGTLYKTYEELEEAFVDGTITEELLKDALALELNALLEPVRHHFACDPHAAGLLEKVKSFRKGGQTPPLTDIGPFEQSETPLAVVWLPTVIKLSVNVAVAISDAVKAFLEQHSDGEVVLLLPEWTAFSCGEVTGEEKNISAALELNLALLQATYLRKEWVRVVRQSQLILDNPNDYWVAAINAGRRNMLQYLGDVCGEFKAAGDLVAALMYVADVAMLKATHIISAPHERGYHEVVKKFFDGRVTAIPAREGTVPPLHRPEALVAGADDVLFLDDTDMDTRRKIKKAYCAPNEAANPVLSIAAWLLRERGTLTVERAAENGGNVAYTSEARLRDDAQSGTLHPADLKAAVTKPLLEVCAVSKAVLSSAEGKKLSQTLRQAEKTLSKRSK
In words: Trypanosoma cruzi tyrosyl tRNA synthetase (TcYRS) _High Tyrosine SOP. Note: in the data most compounds retested in dose-response had high values. It is filed as functional. As to conditions: 30 µM.

Experiment [8] concerns the target T4, Tyrosyl-tRNA synthetase, putative (Trypanosoma cruzi (strain CL Brener)). Description: Trypanosoma cruzi tyrosyl tRNA synthetase (TcYRS) SOP. It counts as functional. As to conditions: 30 µM.
Experiment [9] addresses Chromo domain-containing protein 1 (Saccharomyces cerevisiae (strain ATCC 204508 / S288c) (Baker's yeast)) (UniProt P32657). In words: ScCHD-1 Enzyme Inhibition Assay. Note: in the data most compounds retested in dose-response had high values. It counts as functional. As to conditions: 30 µM.

Structures are written as SMILES. For some of these results: Results with a measured potency or affinity are listed apart.

Chain of Chromo domain-containing protein 1 (Saccharomyces cerevisiae (strain ATCC 204508 / S288c) (Baker's yeast)) (P32657 whole entry, the tested form may be a part): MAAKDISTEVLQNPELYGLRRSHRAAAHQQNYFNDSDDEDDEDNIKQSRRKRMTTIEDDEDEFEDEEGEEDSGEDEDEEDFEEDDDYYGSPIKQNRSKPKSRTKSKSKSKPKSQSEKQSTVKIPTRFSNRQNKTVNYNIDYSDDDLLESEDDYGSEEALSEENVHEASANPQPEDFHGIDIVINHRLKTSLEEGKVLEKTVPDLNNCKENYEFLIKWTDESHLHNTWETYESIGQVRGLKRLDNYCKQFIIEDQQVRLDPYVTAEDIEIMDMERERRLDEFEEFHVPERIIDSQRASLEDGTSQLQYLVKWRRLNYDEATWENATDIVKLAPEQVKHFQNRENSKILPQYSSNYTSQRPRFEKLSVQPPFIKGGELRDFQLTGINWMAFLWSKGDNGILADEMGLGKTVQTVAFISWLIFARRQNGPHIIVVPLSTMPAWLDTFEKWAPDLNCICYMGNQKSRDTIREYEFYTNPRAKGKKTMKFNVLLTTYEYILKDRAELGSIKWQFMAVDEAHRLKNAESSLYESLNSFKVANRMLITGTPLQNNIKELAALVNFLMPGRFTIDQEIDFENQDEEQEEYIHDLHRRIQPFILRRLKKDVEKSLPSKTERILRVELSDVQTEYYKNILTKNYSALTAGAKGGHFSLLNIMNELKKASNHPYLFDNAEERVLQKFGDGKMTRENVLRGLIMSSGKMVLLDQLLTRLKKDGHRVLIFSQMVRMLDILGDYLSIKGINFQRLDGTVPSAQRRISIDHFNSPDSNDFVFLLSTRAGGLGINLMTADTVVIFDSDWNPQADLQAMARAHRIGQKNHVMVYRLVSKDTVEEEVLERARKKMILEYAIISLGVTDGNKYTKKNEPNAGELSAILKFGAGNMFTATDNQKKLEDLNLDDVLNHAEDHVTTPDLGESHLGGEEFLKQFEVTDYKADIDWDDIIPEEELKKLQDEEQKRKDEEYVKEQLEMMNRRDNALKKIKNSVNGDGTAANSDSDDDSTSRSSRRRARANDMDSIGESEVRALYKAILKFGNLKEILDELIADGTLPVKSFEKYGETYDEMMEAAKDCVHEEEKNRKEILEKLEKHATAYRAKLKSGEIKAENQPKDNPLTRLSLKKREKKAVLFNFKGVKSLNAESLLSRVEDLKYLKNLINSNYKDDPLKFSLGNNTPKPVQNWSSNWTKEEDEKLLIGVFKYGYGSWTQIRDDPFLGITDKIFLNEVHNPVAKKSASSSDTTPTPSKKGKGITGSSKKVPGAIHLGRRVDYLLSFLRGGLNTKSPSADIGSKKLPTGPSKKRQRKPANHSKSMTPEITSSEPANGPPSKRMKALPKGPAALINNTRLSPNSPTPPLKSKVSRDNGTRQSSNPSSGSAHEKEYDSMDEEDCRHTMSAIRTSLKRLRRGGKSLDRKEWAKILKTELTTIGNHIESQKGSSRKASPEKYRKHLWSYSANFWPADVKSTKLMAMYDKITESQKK
Chain of Sialic acid-binding Ig-like lectin 9 (Homo sapiens) (Q9Y336 whole entry): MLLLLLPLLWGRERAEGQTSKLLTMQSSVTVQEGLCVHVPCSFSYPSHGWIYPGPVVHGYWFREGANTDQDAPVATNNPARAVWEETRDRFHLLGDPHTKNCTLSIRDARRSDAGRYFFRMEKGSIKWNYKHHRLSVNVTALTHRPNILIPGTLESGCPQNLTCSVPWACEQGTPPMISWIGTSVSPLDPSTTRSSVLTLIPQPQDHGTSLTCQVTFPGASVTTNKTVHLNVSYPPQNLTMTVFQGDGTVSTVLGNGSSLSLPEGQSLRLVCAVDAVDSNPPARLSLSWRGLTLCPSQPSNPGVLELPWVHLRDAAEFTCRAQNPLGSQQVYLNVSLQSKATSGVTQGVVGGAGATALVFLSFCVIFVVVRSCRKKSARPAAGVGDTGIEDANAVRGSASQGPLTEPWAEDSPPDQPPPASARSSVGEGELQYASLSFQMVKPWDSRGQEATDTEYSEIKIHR
Chain of Protein translocase subunit SecA (Escherichia coli (strain K12)) (P10408 whole entry): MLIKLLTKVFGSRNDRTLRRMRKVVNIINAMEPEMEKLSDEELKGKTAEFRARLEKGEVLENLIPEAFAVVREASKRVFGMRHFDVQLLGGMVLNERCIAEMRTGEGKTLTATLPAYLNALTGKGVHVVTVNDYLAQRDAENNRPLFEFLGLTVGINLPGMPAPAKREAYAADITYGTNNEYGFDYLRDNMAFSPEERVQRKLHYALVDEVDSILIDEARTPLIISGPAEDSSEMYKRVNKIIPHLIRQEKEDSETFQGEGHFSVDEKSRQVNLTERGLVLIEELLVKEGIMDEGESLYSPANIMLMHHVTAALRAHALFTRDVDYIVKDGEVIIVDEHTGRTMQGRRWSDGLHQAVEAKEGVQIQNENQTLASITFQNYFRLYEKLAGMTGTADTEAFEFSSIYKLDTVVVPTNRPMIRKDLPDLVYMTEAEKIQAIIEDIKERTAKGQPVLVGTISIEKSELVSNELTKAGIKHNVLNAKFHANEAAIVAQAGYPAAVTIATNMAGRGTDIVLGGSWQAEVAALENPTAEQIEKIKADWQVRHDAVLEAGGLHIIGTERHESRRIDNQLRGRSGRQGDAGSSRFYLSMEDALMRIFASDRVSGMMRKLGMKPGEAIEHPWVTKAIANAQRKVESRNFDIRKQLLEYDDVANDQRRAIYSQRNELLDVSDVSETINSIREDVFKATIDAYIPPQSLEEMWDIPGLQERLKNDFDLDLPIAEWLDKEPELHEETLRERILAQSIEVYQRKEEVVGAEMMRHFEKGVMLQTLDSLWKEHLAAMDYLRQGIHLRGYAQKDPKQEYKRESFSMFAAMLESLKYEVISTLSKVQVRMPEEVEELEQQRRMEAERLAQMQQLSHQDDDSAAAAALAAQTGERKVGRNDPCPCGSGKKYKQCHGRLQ

As for `O=C(NCC1CCN(C(=O)c2ccoc2)CC1)c1ccccc1Br`, the Percent Effect in [1] is -6.61%; in experiment [2] it was 5.48%; in [3], 3.13%; in [4], -5.78%; with Trypanosoma cruzi, -4.7%; in [5], -0.455%. Also, the Percent Effect is 15.6% in experiment [6]; -0.0227% in the experiment filed under Homo sapiens; 3.23% in experiment [7]; 5% in experiment [8]; -4.05% in experiment [9].

For `CCc1ccc(CN2CCCC(CO)(CCOC)C2)cc1` (stereo not drawn), the Percent Effect in [1] was -2.06%; in experiment [2], -5.41%; in experiment [3], -3.48%; in [4] it was -7.57%; with Trypanosoma cruzi, -4.79%; in experiment [5] it was -6.7%. For the same molecule, the Percent Effect in experiment [6] was -0.258%; in the experiment listed under Homo sapiens it was -5.11%; in experiment [7] it was -1.07%; in [8] it was 1.24%; in experiment [9] it was 1.15%.

For the molecule `CCn1c(CN(C)C)nnc1C1CCN(Cc2cccc(OC)c2)CC1`, the Percent Effect in [1] was 2.78%; in [2], 10.4%; in experiment [3], -4.93%; in experiment [4] it was 7.22%; with Trypanosoma cruzi it was -3.64%; in experiment [5], -12.4%. For the same molecule, the Percent Effect in experiment [6] was determined as 16%; in the experiment filed under Homo sapiens, 10.6%; in experiment [7] it was 4.3%; in [8], 11.1%; in experiment [9] it was 0.325%.

`CCc1n[nH]c(C2CN(C(=O)c3cc4c(s3)CCCC4)CCO2)n1` (stereo not drawn): the Percent Effect in [1] was -1.02%; in experiment [2], 20.2%; in [3], 0.0672%; in [4], -4.74%; in the experiment on Trypanosoma cruzi it was -6.33%; in experiment [5], -0.76%. In addition, the Percent Effect is 6.96% in experiment [6]; 30.5% in the experiment filed under Homo sapiens; 1.48% in [7]; 8.86% in experiment [8]; -5.65% in experiment [9].

Consider `Cc1cc(C)c(CNC(=O)N2CCN(c3ncccn3)CC2)c(=O)[nH]1`, for which the Percent Effect in [1] is -6.02%; in [2], 7.89%; in experiment [3], -4.85%; in [4], 6.02%; with Trypanosoma cruzi, 5.08%; in experiment [5], 3.45%. In addition, the Percent Effect in experiment [6] is 16.5%; in the experiment filed under Homo sapiens it was 2.72%; in [7], 3.43%; in experiment [8], 7.32%; in experiment [9] it was -10.9%.

Take `COCC(=O)N1CCC2(CC1)COCCN2CCN(C)C`: the Percent Effect is 0.864% in experiment [1]; -5.33% in [2]; -0.00705% in [3]; 4.73% in experiment [4]; -1.93% in the experiment with Trypanosoma cruzi; -50% in experiment [5]. The Percent Effect in [6] was 0.342%; in the experiment filed under Homo sapiens, -11.3%; in experiment [7], 3.12%; in experiment [8], -5%; in experiment [9], 0.531%.

`CC(NC(=O)NCc1cc[nH]n1)c1ccc2c(c1)CCC(=O)N2` (stereo not drawn): the Percent Effect was -3.48% in experiment [1]; 13% in experiment [2]; -2.39% in [3]; 10.7% in [4]; 5.43% in the experiment with Trypanosoma cruzi; 0.712% in experiment [5]. Further, the Percent Effect in [6] is 4.9%; in the experiment listed under Homo sapiens, 4.17%; in experiment [7], 4.85%; in experiment [8], 21.9%; in experiment [9], -9.64%.

With `CCc1csc(CCNC(=O)C2CC(=O)N(C(C)C)C2)n1` (stereo not drawn), the Percent Effect in experiment [1] was -2.98%; in experiment [2], 15.6%; in experiment [3], -6.03%; in experiment [4] it was 4.97%; in the experiment with Trypanosoma cruzi it was 0.0983%; in experiment [5], -11%. Moreover, the Percent Effect in [6] was 8.65%; in the experiment listed under Homo sapiens it was 8.23%; in experiment [7], 6.45%; in experiment [8], 13.6%; in experiment [9], -1.5%.
